# Test results from PubChem BioAssay.
# Activity calls are given as the source filed them.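 The calls were made as follows, unless noted: active = normalized viability below 100% at a tested concentration; inactive = the rest.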
# Experiments:
# [1] = ovarian cancer cell viability with rucaparib, profiling panel, oncology-focused library, rucaparib conditional (AID 1508598); details: patient-derived ovarian cancer cells, CellTiter-Glo viability, 144 h, stronger effect = lower value
# [2] = sensitizers of A549 cells to miR-34 induction, primary screen, imaging, A549 dox-inducible miR-34, nuclei and caspase counts (AID 1347080;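 active = compounds whose cell count with miR-34 switched on is under 0.7 times the count with it off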); details: A549 miR-34 inducible, Hoechst nuclei count, 48 h
# [3] = survival rescue of mitochondrial mutant cells in low glucose, primary screen, MELAS cybrids, Rieske KO mouse fibroblasts, CellTiter-Glo (AID 1508586;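 active = mean z-score across replicates of 1.96 or higher in either the MELAS or the Rieske mutant cell line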;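 also: z relative to plate mean and SD of compound and empty wells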)
# [4] = at 1.25 µM, OCI-C5x cells, with rucaparib 10 µM, 100% = cells with rucaparib alone
# [5] = at 1.25 µM, OCI-C5x cells, without rucaparib
# [6] = at 1.25 µM, OCI-P5x cells, with rucaparib 20 µM, 100% = cells with rucaparib alone
# [7] = at 1.25 µM, OCI-P5x cells, without rucaparib
# [8] = at 5 µM, OCI-C5x cells, with rucaparib 10 µM, 100% = cells with rucaparib alone
# [9] = at 5 µM, OCI-C5x cells, without rucaparib
# [10] = at 5 µM, OCI-P5x cells, with rucaparib 20 µM, 100% = cells with rucaparib alone
# [11] = at 5 µM, OCI-P5x cells, without rucaparib
# [12] = stronger effect = lower value, cell number ratio, induced over uninduced
# [13] = measured here: relative caspase fold change +Dox/-Dox
# [14] = measured here: total cells with miR-34 induction, stronger effect = lower value
# [15] = measured here: total cells without miR-34 induction
# [16] = MELAS cybrid survival, CellTiter-Glo 48 h, stronger effect = higher value
# [17] = Rieske KO mouse fibroblast survival, CellTiter-Glo 72 h
# [18] = at 0.000305 µM, OCI-C5x cells, with rucaparib 10 µM, 100% = cells with rucaparib alone
# [19] = at 0.000305 µM, OCI-C5x cells, without rucaparib
# [20] = at 0.000305 µM, OCI-P5x cells, with rucaparib 20 µM, 100% = cells with rucaparib alone
# [21] = at 0.000305 µM, OCI-P5x cells, without rucaparib
# [22] = at 0.00122 µM, OCI-C5x cells, with rucaparib 10 µM, 100% = cells with rucaparib alone
# [23] = at 0.00122 µM, OCI-C5x cells, without rucaparib
# [24] = at 0.00122 µM, OCI-P5x cells, with rucaparib 20 µM, 100% = cells with rucaparib alone
# [25] = at 0.00122 µM, OCI-P5x cells, without rucaparib
# [26] = at 0.00488 µM, OCI-C5x cells, with rucaparib 10 µM, 100% = cells with rucaparib alone
# [27] = at 0.00488 µM, OCI-C5x cells, without rucaparib
# [28] = at 0.00488 µM, OCI-P5x cells, with rucaparib 20 µM, 100% = cells with rucaparib alone
# [29] = at 0.00488 µM, OCI-P5x cells, without rucaparib
# [30] = at 0.0195 µM, OCI-C5x cells, with rucaparib 10 µM, 100% = cells with rucaparib alone
# [31] = at 0.0195 µM, OCI-C5x cells, without rucaparib
# [32] = at 0.0195 µM, OCI-P5x cells, with rucaparib 20 µM, 100% = cells with rucaparib alone
# [33] = at 0.0195 µM, OCI-P5x cells, without rucaparib
# [34] = at 0.0781 µM, OCI-C5x cells, with rucaparib 10 µM, 100% = cells with rucaparib alone
# [35] = at 0.0781 µM, OCI-C5x cells, without rucaparib
# [36] = at 0.0781 µM, OCI-P5x cells, with rucaparib 20 µM, 100% = cells with rucaparib alone
# [37] = at 0.0781 µM, OCI-P5x cells, without rucaparib
# [38] = at 0.313 µM, OCI-C5x cells, with rucaparib 10 µM, 100% = cells with rucaparib alone
# [39] = at 0.313 µM, OCI-C5x cells, without rucaparib
# [40] = at 0.313 µM, OCI-P5x cells, with rucaparib 20 µM, 100% = cells with rucaparib alone
# [41] = at 0.313 µM, OCI-P5x cells, without rucaparib
compound,measurement,setting,value
CCCc1ccc(OCC(=O)N(Cc2nc(-c3cccnc3)no2)C(C)C)cc1,viability,[1]; [4],115% (inactive)
same,viability,[1]; [5],112% (inactive)
same,viability,[1]; [6],103% (inactive)
same,viability,[1]; [7],96.3% (active)
same,viability,[1]; [8],99.7% (active)
same,viability,[1]; [9],111% (inactive)
same,viability,[1]; [10],93.2% (active)
same,viability,[1]; [11],100% (inactive)
C[C@@H]1COc2c(N3CCN(C)CC3)c(F)cc3c(=O)c(C(=O)O)cn1c23,fold change,[2]; [12],0.906 (inactive)
same,fold change,[2]; [13],0.634
same,cell count,[2]; [14],8330
same,cell count,[2]; [15],9190
same,z-score,[3]; [16],-0.0742 (inactive)
same,z-score,[3]; [17],0.213
NC(=O)CCCSc1nc(N)nc(-c2c(Cl)cc3c4c(cccc24)COC3)n1,fold change,[2]; [12],0.945 (inactive)
same,fold change,[2]; [13],0.479
same,cell count,[2]; [14],2430
same,cell count,[2]; [15],2570
same,z-score,[3]; [16],2.88 (active)
same,z-score,[3]; [17],-2.67
same,viability,[1]; [18],109% (inactive)
same,viability,[1]; [19],95.8% (active)
same,viability,[1]; [20],104% (inactive)
same,viability,[1]; [21],102% (inactive)
same,viability,[1]; [22],107% (inactive)
same,viability,[1]; [23],101% (inactive)
same,viability,[1]; [24],98% (active)
same,viability,[1]; [25],96.2% (active)
same,viability,[1]; [26],114% (inactive)
same,viability,[1]; [27],103% (inactive)
same,viability,[1]; [28],106% (inactive)
same,viability,[1]; [29],98.7% (active)
same,viability,[1]; [30],125% (inactive)
same,viability,[1]; [31],111% (inactive)
same,viability,[1]; [32],103% (inactive)
same,viability,[1]; [33],94.9% (active)
same,viability,[1]; [34],147% (inactive)
same,viability,[1]; [35],98.7% (active)
same,viability,[1]; [36],16.9% (active)
same,viability,[1]; [37],38.5% (active)
same,viability,[1]; [38],74.7% (active)
same,viability,[1]; [39],35.4% (active)
same,viability,[1]; [40],14.5% (active)
same,viability,[1]; [41],8.07% (active)
same,viability,[1]; [4],16% (active)
same,viability,[1]; [5],7.19% (active)
same,viability,[1]; [6],7.31% (active)
same,viability,[1]; [7],5.49% (active)
same,viability,[1]; [8],9.52% (active)
same,viability,[1]; [9],6.09% (active)
same,viability,[1]; [10],4.5% (active)
same,viability,[1]; [11],3.17% (active)
Cc1cc(C)c(S(=O)(=O)n2cc(C)cc2C)c(C)c1,fold change,[2]; [12],0.922 (inactive)
same,fold change,[2]; [13],0.448
same,cell count,[2]; [14],7540
same,cell count,[2]; [15],8180
same,z-score,[3]; [16],-0.318 (inactive)
same,z-score,[3]; [17],0.313
same,viability,[1]; [18],109% (inactive)
same,viability,[1]; [19],106% (inactive)
same,viability,[1]; [20],102% (inactive)
same,viability,[1]; [21],104% (inactive)
same,viability,[1]; [22],121% (inactive)
same,viability,[1]; [23],104% (inactive)
same,viability,[1]; [24],97.6% (active)
same,viability,[1]; [25],96% (active)
same,viability,[1]; [26],116% (inactive)
same,viability,[1]; [27],101% (inactive)
same,viability,[1]; [28],106% (inactive)
same,viability,[1]; [29],101% (inactive)
same,viability,[1]; [30],112% (inactive)
same,viability,[1]; [31],94% (active)
same,viability,[1]; [32],105% (inactive)
same,viability,[1]; [33],97.2% (active)
same,viability,[1]; [34],128% (inactive)
same,viability,[1]; [35],102% (inactive)
same,viability,[1]; [36],99.3% (active)
same,viability,[1]; [37],97.7% (active)
same,viability,[1]; [38],122% (inactive)
same,viability,[1]; [39],109% (inactive)
same,viability,[1]; [40],101% (inactive)
same,viability,[1]; [41],98.8% (active)
same,viability,[1]; [4],113% (inactive)
same,viability,[1]; [5],94.4% (active)
same,viability,[1]; [6],106% (inactive)
same,viability,[1]; [7],102% (inactive)
same,viability,[1]; [8],122% (inactive)
same,viability,[1]; [9],110% (inactive)
same,viability,[1]; [10],101% (inactive)
same,viability,[1]; [11],102% (inactive)
